Among the data in PubChem BioAssay are GFP response, % of DMSO values, retold here.

Inconclusive results are not listed. Unmarked numbers belong to inactive results.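 Rule for the calls: active = GFP signal above the screen-wide mean plus 3 SD, that is over about 124.5% of the solvent control; inconclusive = no reading because the compound's own fluorescence disturbed strain identification; inactive = the rest.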

This assay can be described thus: modulators of AGP1-GFP expression in yeast TOR pathway, primary screen, cell-based, multiplex flow cytometry, S. cerevisiae (AID 1887).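 Note: AGP1-GFP fusion strain of S. cerevisiae within a five-strain barcoded multiplex.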 The note with it: 3 h, at 10 µM, stronger effect = higher value.
For the compound `CCC(C)NCCOc1ccc(C(C)(C)c2ccccc2)cc1` (stereo not given), the GFP response, % of DMSO is 103%.
Take `O=C(NCc1ccc(N2CCCC2=O)cc1)c1ccc(F)cc1`: the GFP response, % of DMSO is 116%.
As to `CC1(C)O[C@@H]2C[C@H]3[C@@H]4C[C@H](F)C5=CC(=O)CC[C@]5(C)[C@H]4[C@@H](O)C[C@]3(C)[C@]2(C(=O)CO)O1`, the GFP response, % of DMSO is 92.4%.
On to `N/C(=N\OC(=O)CCCOc1ccc(Cl)cc1Cl)c1ccncc1`, for which the GFP response, % of DMSO was 92.4%.
On to `COCCCN1C(=O)/C(=C\c2cccs2)C(C(=O)OC)=C1C`, for which the GFP response, % of DMSO was 99.4%.
In the case of `Cc1ccc2nc(C)c3c(c2c1)OC(C(C)(Cl)Br)C3` (stereo not given), the GFP response, % of DMSO is 105%.
To `CC12COC3(C(=O)Nc4ccc(F)cc4)CC1CCC32C` (stereo not given) belongs 85.9%; to `Cc1ccnc(NS(=O)(=O)c2ccc(N)cc2)n1`, 111%; to `CC1(C)CC(=O)c2cnc(NC(=O)C3CCCC3)nc2C1`, 96.5%.
Turning to `COc1ccc(CCN2CNc3c(c(=O)n(C)c(=O)n3C)C2)cc1OC`, the GFP response, % of DMSO is 116%.
As to `O=C(O)CCCc1ccccc1`, the GFP response, % of DMSO is 99.7%.
As to `CCCNCC(O)COc1ccccc1C(=O)CCc1ccccc1` (stereo not given), the GFP response, % of DMSO is 92.9%.
With `COc1ccc(C(=O)O)cc1F`, the GFP response, % of DMSO is 103%.
As for `COc1cc(C)nc(-n2nc(C)cc2OC)n1`, the GFP response, % of DMSO is 102%.
Next, `CCCCCCC(=O)N(O)C1CC(=O)N(Cc2ccccc2)C1=O` (stereo not given): 101%; `CC(=O)N1CCN(c2ccc(NC(=O)/C=C/c3ccccc3)cc2)CC1`: 108%.
Next, `Cc1ccc(Nc2ncccc2C(=O)O)cc1C`: 94.7%; `CCCCCCCC(=O)OCC(O)CO` (stereo not given): 90.3%; `CSCCC(NC(C)=O)C(=O)Oc1ccc2c3c(c(=O)oc2c1)CCCC3` (stereo not given): 100%.
With `CC(C)CN1CCN(Cc2ccc(C#CC(C)(C)O)cc2)CC1CCO` (stereo not given), the GFP response, % of DMSO was 86.6%.
For `Cc1nc(C2CC(=O)OC23CCCCC3)cs1` (stereo not given), the GFP response, % of DMSO was 94%.
Turning to `CO[C@H]1C=CO[C@@]2(C)Oc3c(C)c(O)c4c(O)c(c(C=NN5CCN(C)CC5)c(O)c4c3C2=O)NC(=O)C(C)=CC=C[C@H](C)[C@H](O)[C@@H](C)[C@@H](O)[C@@H](C)[C@H](OC(C)=O)[C@@H]1C`, the GFP response, % of DMSO was 98.2%.
Take `COc1cccc(-n2cc(CNCc3c(C(=O)N(C)C)nc4ccc(Cl)cn34)cn2)c1`: the GFP response, % of DMSO was 99.9%.
As to `S=C(c1ccc2c(c1)OCO2)N1CCCCC1`, the GFP response, % of DMSO was 106%.
With `CC(C)Oc1ccc2c(=O)c(-c3ccccc3)coc2c1`, the GFP response, % of DMSO is 94%.
In the case of `CCn1cc(CN2N=C(C)CC2c2ccccc2)c(C)n1` (stereo not given), the GFP response, % of DMSO was 97.2%.
`CCCCOc1ccc(C(=O)CCN2CCCCC2)cc1`: the GFP response, % of DMSO was 78.8%.
To `NCCCC(N)(C(=O)O)C(F)F` (stereo not given) belongs 112%; to `C[N+](C)(C)CCOP(=O)([O-])OC[C@H](O)CO`, 114%.
To `O=C(O)C1CCN(C(=O)COc2ccc3c4c(c(=O)oc3c2)CCC4)CC1` belongs 110%.
Consider `COc1ccc(OC)c(S(=O)(=O)N2CCCc3ccccc32)c1`, for which the GFP response, % of DMSO is 105%.
For `COc1ccc2[nH]c(=O)c3c(c2c1)OC(C)(C)C=C3`, the GFP response, % of DMSO was 95.1%.
As to `CCN1CCN(C(=S)c2ccc(OC)cc2)CC1`, the GFP response, % of DMSO is 92.6%.
Next, `C=CCOc1ccc(C(=O)CC)cc1OC`: 98.6%.
To `CCc1cccc2c3c([nH]c12)C(CC)(CC(=O)O)OCC3` (stereo not given) belongs 100%; to `COc1ccc(OC(C)C(=O)Nc2ccccc2F)cc1` (stereo not given), 99.3%.
As to `CCCC(=O)Nc1ccccc1NC(C)=O`, the GFP response, % of DMSO is 104%.
For the compound `O=C(O)CCCCCCNC(=O)c1cncc(O)c1`, the GFP response, % of DMSO is 115%.
Next, `COc1ccc(Br)cc1C(=O)Nc1ccc(C(=O)O)cc1`: 68.8%.
Take `CC[N+]1(CC)CC2=Cc3ccccc3CC2C1` (stereo not given): the GFP response, % of DMSO is 88.9%.
